The campaign covered roughly 330,000 compounds. About 4,200 (1.3%) were called active. Not shown: some 6% with an inconclusive outcome. The sample holds actives, similar compounds and a random draw of the others, so the mix is not that of the screen. Values without a mark were called inactive. Calls come from the whole dose curve; as a rule, active = well fitted activation curve with a large enough effect; inconclusive = small, poorly fitted or top-dose-only effect; inactive = no such curve, though single readings can be large or run the other way.
Test: qHTS screen for small molecules that induce genotoxicity in human embryonic kidney (HEK293T) cells expressing luciferase-tagged ELG1; note: nearly all actives have a fitted effect of over 60% in size; for activity change, positive = activation: % of control where 0% means no effect
Conditions: HEK293T ELG1-luciferase reporter, luminescence, 16 h; series mostly up to 46 µM; activity change, positive = activation: at the top concentration
Outline: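 Genotoxicity was scored as increased ELG1-luciferase reporter signal, measured by ONE-Glo luminescence (30 min, room temperature). Compound or vehicle exposure of the HEK293T reporter cells lasted 16 hr at 37°C.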
Potency is the fitted concentration of half-maximal effect.

Going from Cc1csc(=O)n1CC(=O)Nc1ccc(S(C)(=O)=O)cc1 to Cc1cccc(S(=O)(=O)CC(=O)Nc2nc(-c3ccccc3)cs2)c1, the “activity change, positive = activation” value falls from 1.22% to -2.42%.

Going from O=C(COC(=O)c1ccc(F)c(S(=O)(=O)N2CCOCC2)c1)NCc1ccc2c(c1)OCO2 to Cn1c(N)c(C(=O)COC(=O)c2cccc(S(=O)(=O)N3CCOCC3)c2)c(=O)n(C)c1=O, the “activity change, positive = activation” value rises from -1.23% to 1.81%.

Going from O=C1CC2(CCCC2)C(=O)N1CN1CCN(S(=O)(=O)c2ccc(F)cc2F)CC1 to O=C(Nc1cc(S(=O)(=O)N2CCCCC2)ccc1Cl)C1COc2ccccc2O1 (centres undefined), the “activity change, positive = activation” value falls from -1.8% to -5.67%.

First: Nc1ccc(S(=O)(=O)Nc2nccc(/C=C/c3ccc(Br)s3)n2)cc1
Second: COc1ccc(NS(=O)(=O)c2ccc3oc(SCC(N)=O)nc3c2)cc1
The “activity change, positive = activation” value of the first is higher: 2.69% for the first, -12.5% for the second.

Going from O=C(O)c1ccccc1C(=O)Nc1nc(-c2ccccc2)cs1 to O=C(Nc1nc(-c2ccc(-c3ccccc3)cc2)cs1)c1cnccn1, the “activity change, positive = activation” value rises from 1.21% to 15.3%.

Going from O=C(COc1ccccc1F)Nc1nc(-c2ccccn2)cs1 to CCc1noc(C)c1C(=O)Nc1nc(-c2ccccc2)cs1, the “activity change, positive = activation” value falls from 7.21% to 1.72%.

Going from CC1O[C@@H](OC2C(O)C(C)O[C@H](OC(=O)[C@]34CCC(C)(C)C[C@H]3C3=CCC5[C@@]6(C)CC(O)C(O[C@@H]7OC(CO)C(O)[C@@H](O)[C@@H]7O)[C@@](C)(C(=O)O)C6CC[C@@]5(C)[C@]3(CO)CC4)C2O[C@H]2OC(C)[C@@H](O[C@@H]3OCC(O[C@@H]4OC(CO)C(O)[C@H](O)C4O)[C@@H](O)[C@@H]3O)[C@H](O)C2O)C(O)C(O)C1O (some centres undefined) to CC[C@]12c3[nH]c4ccc(Cl)cc4c3CCN1C(=O)[C@@H](CC(=O)NCCN1CCOCC1)C[C@@H]2C(=O)N1CCN(C(=O)C2CC2)CC1, the “activity change, positive = activation” value rises from -0.551% to 5.63%.

Going from C=CCNC(=O)c1csc(-c2ccccc2)n1 to C=CCNC(=O)c1ccccc1SCc1c(C)noc1C, the “activity change, positive = activation” value rises from 3.59% to 10.9%.

First: C[C@H](CO)N1C[C@H](C)[C@@H](CN(C)S(=O)(=O)c2ccc(F)cc2)Oc2ccc(NC(=O)CCC(F)(F)F)cc2C1=O
Second: C[C@H](CO)N1C[C@H](C)[C@@H](CN(C)C(=O)Nc2ccc3c(c2)OCO3)Oc2c(cccc2N(C)C)C1=O
The “activity change, positive = activation” value of the first is lower: -1.82% for the first, 3.83% for the second.

Compared with COc1ccc(OCC(=O)Nc2nnc(-c3ccco3)s2)cc1, COc1ccc(NC(=O)c2sc(N)nc2-c2ccccc2)cc1 is higher in “activity change, positive = activation” value: -0.333% for the first, 1.11% for the second.

Going from O=C(CCc1ccccc1)Nc1cccc(-c2nnc(-c3ccco3)o2)c1 to O=C(NCC#CCSc1nnc(-c2cccc3ccccc23)o1)c1cccs1, the “activity change, positive = activation” value rises from -6.33% to -0.584%.

Going from CCC(C)c1ccc(NC(=O)COC(=O)C2CCCC2)cc1 (centres undefined) to CCCc1cc(=O)oc2c(C)c(OCC(=O)N3CCC(C(=O)O)CC3)ccc12, the “activity change, positive = activation” value falls from 13.7% to -1.71%.

Compared with COc1cc(/C=C/C(=O)Nc2ccc(OC)c(S(=O)(=O)N3CCOCC3)c2)ccc1OCC#N, CC(=O)c1ccc(NC(=O)CSc2nc3ccccc3c(=O)n2CCCN2CCOCC2)cc1 is higher in “activity change, positive = activation” value: -5.08% for the first, 15.5% for the second.

Compared with O=C(OCCN1C(=O)c2ccccc2C1=O)[C@@H]1CC(O)CN1S(=O)(=O)c1ccccc1[N+](=O)[O-] (some centres undefined), Cc1c(NC(=O)C(C)OC(=O)c2ccccc2O)c(=O)n(-c2ccccc2)n1C (centres undefined) is higher in “activity change, positive = activation” value: -0.548% for the first, 1.59% for the second.

Compared with COc1ccc(S(=O)(=O)N(C)C)cc1NC(=O)CSc1ncccn1, Cc1ccc(CNC(=O)Cn2cnc3c(NCc4ccccc4)ncnc32)o1 is lower in “activity change, positive = activation” value: 2.94% for the first, 0.754% for the second.

First: CCCCN1Cc2c(nc3cc(-c4ccccc4)[nH]n3c2=O)C1=O
Second: COc1ccc(Nc2nnc(C)c3ccccc23)cc1
The “activity change, positive = activation” value of the first is lower: 3.81% for the first, 16.7% for the second.

First: O=c1c2c(nc3nc[nH]n13)CCC2
Second: c1csc(-c2cn3c(n2)SCC3)c1
The “activity change, positive = activation” value of the first is higher: 4.12% for the first, 3.5% for the second.

Going from Clc1ccc(-c2csc(-c3ccncc3)n2)cc1 to Clc1ccc(-n2nnnc2-c2cnc(-c3ccccn3)nc2-c2cccs2)cc1, the “activity change, positive = activation” value falls from 12.6% to -5.46%.

With O=C(CNC(=O)c1ccco1)NNC(=O)c1ccc(Br)cc1 the “activity change, positive = activation” value was -1.29%.

For Oc1cccc2ccc(/C=C/c3ccc(Br)s3)nc12, the Potency was 20.6 µM (active).
For O=C(Nc1nc(-c2cccnc2)cs1)c1ccccc1F, the Potency was 18.3 µM (active).
For C=CCNC(=O)c1cc(-c2ccccc2O)on1, the Potency was 18.4 µM (active).
With CCCCOc1ccc(-c2nnc(-c3ccco3)o2)cc1 the Potency was 3.66 µM (active).
For CCCc1cc(=O)oc2c(C)c(OCC(=O)Nc3ccccn3)ccc12, the Potency was 5.17 µM (active).
In the case of CN(C)S(=O)(=O)c1ccc2oc(SCC(=O)Nc3ccccc3F)nc2c1, the Potency is reported as 10.3 µM (active).
For O=c1c2c(nc3cc(-c4cccc(Cl)c4)[nH]n13)CCCC2, the Potency was 0.517 µM (active).
For Cc1cccc(Nc2nc(-c3ccccc3)cs2)n1, the Potency was 2.91 µM (active).
For COc1ccc(Nc2nc(-c3ccccc3)cs2)cc1, the Potency was 0.58 µM (active).
With c1ccc(Nc2nc(-c3ccncc3)cs2)nc1 the Potency was 1.46 µM (active).
In the case of Clc1ccc(Nc2nc(-c3cccs3)cs2)nc1, the Potency is reported as 1.16 µM (active).

Work on CCCc1cc(=O)oc2c(C)c(OCC(=O)NCc3ccccn3)ccc12 yielded an activity change, positive = activation of 0.193% [at 9.26 µM].
